Data on 17 compounds can be found in PubChem BioAssay.

Activity calls are given as the source filed them. How the calls were made is not given here.

Usually inhibition stands for the change of the read-out against control, counted positive when it falls.

This assay deals with Pantothenate synthetase (Mycobacterium tuberculosis (strain ATCC 25618 / H37Rv)) (UniProt P9WIL5). The assay can be described thus: Recombinant Mtb pantothenate synthetase (PanC) inhibitors, coupled enzyme, confirmatory (AID 375).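 Further: 0% = full reaction with vehicle and 100% = no enzyme background.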 To be noted: coupled enzyme assay; at 10 µM, stronger effect = higher value.
Sequence of Pantothenate synthetase (Mycobacterium tuberculosis (strain ATCC 25618 / H37Rv)) (P9WIL5 whole entry, looked up): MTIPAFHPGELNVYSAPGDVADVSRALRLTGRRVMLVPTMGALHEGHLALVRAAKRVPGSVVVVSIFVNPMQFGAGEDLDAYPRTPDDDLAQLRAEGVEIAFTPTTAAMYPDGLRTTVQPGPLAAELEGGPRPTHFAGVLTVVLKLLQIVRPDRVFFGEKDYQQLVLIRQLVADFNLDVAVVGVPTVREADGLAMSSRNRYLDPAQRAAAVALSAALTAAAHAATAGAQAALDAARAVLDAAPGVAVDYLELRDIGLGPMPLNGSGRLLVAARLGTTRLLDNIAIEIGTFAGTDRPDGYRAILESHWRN
On to `COc1ccc(OC)c(C2C3=C(CCCC3=O)Nc3c2c(=O)n(C)c(=O)n3C)c1` (configuration not stated), for which the inhibition is 0% (inactive). In the case of `Cc1noc(NS(=O)(=O)c2ccc(N3C(=O)c4ccccc4C3=O)cc2)c1C`, the inhibition is 3% (inactive). Take `COc1ccc(NC(=O)C2Cc3ccccc3C(=O)O2)cc1` (configuration not stated): the inhibition is 0% (inactive).

Regarding `CCN(Cc1cc2cc(OC)ccc2[nH]c1=O)C(=O)Cc1ccc(OC)cc1`, the inhibition is 0% (inactive). Then `N#Cc1cn(CC(=O)N2CCCC2)c2ccccc12`, with 0% (inactive); and `Cc1cc(C(=O)COC(=O)CCc2nc3ccccc3s2)c(C)n1C`, with 0% (inactive).

Consider `O=C(CCNC(=O)c1ccc(Br)o1)NC1CCCC1`, for which the inhibition was 0% (inactive). Consider `CCn1c(=O)n(CC(=O)N(C)Cc2ccccc2)c(=O)c2ccccc21`, for which the inhibition is 12% (inactive). Then `Cn1c(=O)cc(OCC(=O)N2CCN(c3cccc(C(F)(F)F)c3)CC2)c2ccccc21`, with 12% (inactive); and `CCCCOC(=O)Nc1nc2ccc(OC)cc2s1`, with 5% (inactive). Then `CC(C)CC1NC2(C(=O)N(C)c3ccccc32)C2C(=O)N(C(C)C)C(=O)C12` (configuration not stated), with 0% (inactive); and `N#Cc1cnc(SCC(=O)c2ccccc2)nc1N`, with 2% (inactive); and `CCOC(=O)Nc1ccc2c(c1)N(C(=O)CN(CC)CC)c1ccccc1C=C2`, with 0% (inactive). In the case of `CC(C)(C)NC(=O)COC(=O)c1ccc(O)cc1`, the inhibition is 0% (inactive). Turning to `CC(C)(C)OC(=O)N1CC=C2C(C#N)=C(N)C(C#N)(C#N)C(c3cccs3)C2C1` (configuration not stated), the inhibition was 0% (inactive).

Turning to `Cc1cccc(NC2SC(=O)N(c3ccccc3)C2=O)c1` (configuration not stated), the inhibition is 0% (inactive). Then `Cc1ccc(/C=c2\s/c(=C(/C#N)C(=O)N3CCCC3)n(Cc3ccco3)c2=O)s1`, with 0% (inactive).
